Drawing on PubChem BioAssay AID990 (National Center for Advancing Translational Sciences (NCATS), 2007), this text covers outcome for seven molecules.

Active and inactive are the calls of the source.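 How the source made its calls: active means compound that made reporter-free parental cells show up as glowing objects under laser imaging, so likely a fluorescent false positive; inactive means the rest.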

The assay in a line: Parental Cell Counter Screen Assay for Epigenetic Modulators. The settings on record: parental c127i cells, compound fluorescence imaging, 30 h. The gist of the method:
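Fluorescent cells counted by laser-scanning imaging (objects 20–120 um) after washing. Counter screen uses untransfected murine c127i cells exposed to compound for 30 hours at 37 C, flagging intrinsically fluorescent compounds.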
(A counterscreen serves to expose hits that act by an unwanted route or on another target.)
For `c1cnn(-c2nc(N3CCOCC3)nc(N3CCOCC3)n2)c1`, the result was inactive.

As for `CC(/C=C/C(=O)NO)=C\[C@@H](C)C(=O)c1ccc(N(C)C)cc1`, the outcome was inactive. In the case of `O=C(CSc1cccc2cccnc12)NCc1ccccc1` it was “inactive”; in that of `c1ccc(Nc2nc(Nc3ccccc3)nc(-n3cccn3)n2)cc1`, “inactive”; in that of `COc1ccc(NC(c2ccccn2)c2ccc3cccnc3c2O)cc1` (configuration not stated), “inactive”. As for `CC(C)C(=O)NC(/C=C/c1ccccc1)c1cc([N+](=O)[O-])c2cccnc2c1O` (configuration not stated), the result was inactive. Turning to `CN(C)C(=O)CSc1cccc2cccnc12`, the result was inactive.
